Experimental findings from PubChem BioAssay AID623901 (Broad Institute, 2012) are described below.

Each structure is given as a SMILES string. Screen size: about 340,000 compounds; about 470 (0.14%) were called active. Only a selection was taken, and actives are over-represented in it overall. Values without a mark were called inactive.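 Rule for the calls: active = mean activation of 30% or more, with every replicate also reaching 30%; inconclusive = mean activation of 30% or more but some replicate falls short; inactive = the rest.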

The experiment in a line: miR-122 suppressors via Renilla sensor increase, primary screen, cell-based, Huh7 psiCHECK-miR122, Renilla luciferase, single point (AID 623901).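 Note: 0% = median of neutral control wells and 100% = median of positive control wells; higher luciferase signal means stronger suppression of miR-122 activity.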 The conditions noted are these: 48 h, at 12.5 µM, hits give high values.
On to `COc1ccc(OC)c(-n2cc3c(=O)n(C)c(=O)n(C)c3c2)c1`, for which the activation is -102%.
The same measure for `CCC(=O)N(C)C[C@H]1Oc2cc(-c3cccc(C#N)c3)ccc2S(=O)(=O)N([C@@H](C)CO)C[C@@H]1C`: -7.09%.
Consider `CC(C)C(=O)Nc1ccc2c(c1)C(=O)N(C)[C@@H]1CC[C@@H](CC(=O)NCCc3ccccc3)O[C@H]1CO2`, for which the activation is 56.7% (active).
For `C/C=C/c1ccc2c(c1)O[C@H](CN(C)C(=O)Nc1ccc(OC)cc1)[C@@H](C)CN([C@H](C)CO)S2(=O)=O`, the activation was -21.8%.
In the case of `CNC[C@@H]1Oc2cc(-c3ccccc3OC)ccc2S(=O)(=O)N([C@H](C)CO)C[C@H]1C` it was -5.6%; in that of `CCOC(=O)c1c(C)[nH]c(C)c1S(=O)(=O)NCCCc1ccco1`, -128%; in that of `COc1ccc(C(C#N)Nc2ccc(C)cc2)cc1` (configuration not stated), 49.7% (active).
On to `O=C(CCc1ccc(S(=O)(=O)NC2CCCCC2)cc1)NCc1ccccc1`, for which the activation is -101%.
For the molecule `C[C@H]1CN([C@@H](C)CO)S(=O)(=O)c2ccc(C#CCN(C)C)cc2O[C@H]1CN(C)C(=O)CN(C)C`, the activation was 8.35%.
In the case of `CCN1CCN(C(c2cccnc2)c2cc(Cl)c3cccnc3c2O)CC1` (configuration not stated) it was 49.7% (active); in that of `COc1cccc(S(=O)(=O)N(C)C[C@@H]2Oc3cc(C4=CCCCC4)ccc3S(=O)(=O)N([C@H](C)CO)C[C@H]2C)c1`, 36.2% (active).
The same measure for `Cc1ccc(S(=O)(=O)N(C)C[C@H]2Oc3ccc(NC(=O)CCC(F)(F)F)cc3C(=O)N([C@@H](C)CO)C[C@H]2C)cc1`: -99.9%.
As for `COCC#Cc1ccc2c(c1)O[C@@H](CN(C)C(C)=O)[C@H](C)CN([C@H](C)CO)S2(=O)=O`, the activation is 5.04%.
Turning to `C[C@H](CO)N1C[C@H](C)[C@@H](CN(C)C(=O)Cc2ccncc2)Oc2ncc(C#CCN(C)C)cc2C1=O`, the activation is 3.61%.
`C[C@@H]1CN([C@H](C)CO)C(=O)c2cc(C#CCN(C)C)cnc2O[C@H]1CN(C)C(=O)Cc1ccncc1`: the activation was 2.45%.
On to `COc1cccc(-c2ccc3c(c2)O[C@H](CN(C)C(=O)C2CCOCC2)[C@H](C)CN([C@H](C)CO)S3(=O)=O)c1`, for which the activation was 40.8% (active).
In the case of `CCC(=O)N(C)C[C@H]1Oc2ncc(C#Cc3cccnc3)cc2C(=O)N([C@H](C)CO)C[C@H]1C` it was 6.77%; in that of `C[C@@H]1CN([C@H](C)CO)S(=O)(=O)c2ccc(C#CCC3CCCC3)cc2O[C@H]1CN(C)C(=O)CC1CC1`, -0.08%.
The same measure for `CCC(=O)N(C)C[C@@H]1Oc2cc(C#C[C@H](C)O)ccc2S(=O)(=O)N([C@H](C)CO)C[C@@H]1C`: 5.93%.
Regarding `CCOc1ccccc1N1CCN(C(=O)c2ccc3[nH]c(C)c(C)c3c2)CC1`, the activation was -100%.
With `COc1ccc(NS(=O)(=O)c2ccc(NC(=S)NC(=O)CC(C)C)cc2)cc1`, the activation is -161%.
As for `C[C@H]1CN([C@@H](C)CO)C(=O)c2cc(Br)cnc2O[C@H]1CN(C)Cc1cccc(F)c1`, the activation is -14.9%.
Turning to `C[C@H](CO)N1C[C@H](C)[C@H](CN(C)Cc2ccncc2)Oc2ncc(C#Cc3cccc(F)c3)cc2C1=O`, the activation was -2.31%.
For `CNC[C@@H]1Oc2cc(-c3ccccc3OC)ccc2S(=O)(=O)N([C@@H](C)CO)C[C@H]1C`, the activation was -2.47%.
As for `C[C@@H]1CN([C@H](C)CO)C(=O)c2cc(-c3cccc(F)c3)cnc2O[C@H]1CN(C)C(=O)Nc1ccccc1F`, the activation was -3.89%.
Regarding `CCCNc1ncnc2sc(C)c(C)c12`, the activation was -122%.
The same measure for `CCC(=O)N(C)C[C@@H]1Oc2ncc(C#CCC3CCCC3)cc2C(=O)N([C@@H](C)CO)C[C@H]1C`: 7.03%; for `CCCN(C)C[C@H]1Oc2ncc(-c3ccccc3OC)cc2C(=O)N([C@H](C)CO)C[C@H]1C`: -2.24%; for `CNC[C@H]1Oc2cc(-c3ccc(OC)cc3)ccc2S(=O)(=O)N([C@H](C)CO)C[C@@H]1C`: -1.22%.
The same measure for `O=C(NC(Nc1nc2ccc([N+](=O)[O-])cc2s1)(C(F)(F)F)C(F)(F)F)c1ccccc1`: 45.7% (active).
For `COc1ccccc1-c1cnc2c(c1)C(=O)N([C@H](C)CO)C[C@H](C)[C@H](CN(C)C(=O)CN(C)C)O2`, the activation is -1.92%.
On to `CCC(=O)N(C)C[C@@H]1Oc2ncc(C#Cc3cccnc3)cc2C(=O)N([C@@H](C)CO)C[C@@H]1C`, for which the activation is -1.27%.
As for `O=C(CN1CCOCC1)Nc1cc(Cl)ccc1Cl`, the activation is -101%.
With `Cc1cccc(-n2ncc(Cl)c(Cl)c2=O)c1`, the activation is 69.6% (active).
In the case of `Cc1cc(C(C)(C)C)cc(S(=O)(=O)Nc2ccc(C(=O)O)cc2)c1C` it was -165%; in that of `C[C@H](O)C#Cc1ccc2c(c1)O[C@@H](CN(C)Cc1cncnc1)[C@H](C)CN([C@H](C)CO)S2(=O)=O`, 0.702%.
For `C[C@H](CO)N1C[C@H](C)[C@H](CN(C)S(=O)(=O)c2ccccc2)Oc2ncc(-c3cccc(C(F)(F)F)c3)cc2C1=O`, the activation was 11.3%.
In the case of `COc1ccc(C)cc1S(=O)(=O)NC1CCCCC1` it was -375%; in that of `CO[C@@H]1CN(C)C(=O)c2ccc(NC(=O)C3CCC3)cc2OC[C@H](C)NC[C@H]1C`, 1.3%.
The same measure for `CCCC#Cc1cnc2c(c1)C(=O)N([C@H](C)CO)C[C@H](C)[C@@H](CN(C)Cc1ccccc1)O2`: 2.96%; for `CC(C)C#Cc1ccc2c(c1)O[C@@H](CN(C)C(=O)NC(C)C)[C@H](C)CN([C@H](C)CO)S2(=O)=O`: -66.1%.
In the case of `CSc1nc(-c2ccccc2)nc(C(Cl)Cl)n1` it was 42% (active); in that of `C[C@H](CO)N1C[C@H](C)[C@@H](CN(C)CC2CCOCC2)Oc2ncc(C#Cc3ccc(F)cc3)cc2C1=O`, 4.08%.
Take `CCCC(=O)Nc1ccc2c(c1)C(=O)N(C)C[C@H](OC)[C@@H](C)CN[C@H](C)CO2`: the activation was 1.08%.
In the case of `CCCC#Cc1ccc2c(c1)O[C@@H](CN(C)C(=O)CC)[C@@H](C)CN([C@H](C)CO)S2(=O)=O`, the activation is -16.6%.
Take `CCC(=O)N1C[C@H](C)[C@H](OC)CN(C)C(=O)c2ccc(NS(C)(=O)=O)cc2OC[C@H]1C`: the activation was 0.433%.
The same measure for `CCOc1ccccc1NC(=O)Cn1nnc(C(=O)NCc2cccs2)c1N`: -94.8%.
The same measure for `CN1C[C@@H]2[C@H](c3ccccc31)[C@@H](CO)N2C(=O)Nc1ccccc1`: 41.7% (active).
`CCC(=O)Nc1ccc2c(c1)OC[C@H](C)N(Cc1ccccc1F)C[C@H](C)[C@@H](OC)CN(C)C2=O`: the activation was 3.89%.
The same measure for `CCC(=O)N1C[C@@H](C)[C@@H](OC)CN(C)C(=O)c2ccc(NC(=O)C3CCCCC3)cc2OC[C@@H]1C`: 0.432%; for `C[C@@H](O)C#Cc1ccc2c(c1)O[C@@H](CN(C)C)[C@@H](C)CN([C@@H](C)CO)S2(=O)=O`: -3.26%.
In the case of `CCCNC(=O)N(C)C[C@@H]1Oc2cc(-c3ccccc3)ccc2S(=O)(=O)N([C@H](C)CO)C[C@H]1C`, the activation is -13.1%.
The same measure for `C[C@H](CO)N1C[C@H](C)[C@H](CN(C)CC2CCCCC2)Oc2c(NC(=O)c3cnccn3)cccc2C1=O`: -119%.
With `C[C@@H]1CN([C@H](C)CO)C(=O)c2cc(-c3ccncc3)cnc2O[C@@H]1CN(C)C(=O)Cc1cccnc1`, the activation was -6.69%.
As for `C[C@H](CO)N1C[C@H](C)[C@@H](CN(C)Cc2ccc3c(c2)OCO3)Oc2c(NC(=O)C3CCOCC3)cccc2C1=O`, the activation is -319%.
The same measure for `CC(C)c1cc(C(=O)O)n[nH]1`: -143%.
Consider `C[C@@H]1CN([C@H](C)CO)S(=O)(=O)c2ccc(C#Cc3ccccc3F)cc2O[C@@H]1CN(C)C(=O)c1ccc2c(c1)OCO2`, for which the activation was 48.9% (active).
As for `O=S(=O)(N/N=C\c1cccn1-c1ccccc1)c1ccc2ccccc2c1`, the activation is -97.9%.
The same measure for `C[C@H]1CN([C@@H](C)CO)C(=O)c2cc(C3=CCCCC3)cnc2O[C@@H]1CN(C)C(=O)c1ccc(F)cc1`: -3.28%; for `CCCC#Cc1ccc2c(c1)O[C@@H](CN(C)C(=O)c1cccnc1)[C@H](C)CN([C@H](C)CO)S2(=O)=O`: -14.9%.
In the case of `CCC(=O)N(C)C[C@H]1Oc2ncc(C#C[C@@H](C)O)cc2C(=O)N([C@@H](C)CO)C[C@H]1C` it was 2.8%; in that of `C[C@@H]1CN([C@H](C)CO)C(=O)c2cc(-c3cccc(C(=O)N(C)C)c3)cnc2O[C@H]1CN(C)S(=O)(=O)c1ccc(F)cc1`, -4.18%.
For `C/C=C/c1ccc2c(c1)O[C@H](CN(C)C(=O)c1ccc3c(c1)OCO3)[C@@H](C)CN([C@H](C)CO)S2(=O)=O`, the activation was -10.3%.
The same measure for `C[C@H](CO)N1C[C@H](C)[C@@H](CN(C)C(=O)C2CC2)Oc2ncc(C#CC(C)(C)O)cc2C1=O`: 1.07%; for `Cc1noc(C)c1NC(=O)N(C)C[C@@H]1Oc2cc(C#CCC(C)C)ccc2S(=O)(=O)N([C@H](C)CO)C[C@@H]1C`: -3.73%; for `O=C(c1ccccc1F)N1C[C@H]2[C@@H](c3ccccc31)[C@@H](CO)N2C(=O)c1ccc(F)cc1`: -471%.
Take `CCCC#Cc1ccc2c(c1)O[C@H](CN(C)C(=O)CC)[C@@H](C)CN([C@H](C)CO)S2(=O)=O`: the activation was -45.7%.
As to `Cc1ccc(OCC(=O)Nc2cccc3c2CCCC3)cc1C`, the activation was -94.9%.
Consider `C[C@H]1CN([C@@H](C)CO)C(=O)c2cc(-c3ccccc3F)cnc2O[C@@H]1CN(C)C(=O)C1CCCCC1`, for which the activation was 4.49%.
The same measure for `COCC#Cc1cnc2c(c1)C(=O)N([C@H](C)CO)C[C@H](C)[C@H](CN(C)C(=O)Nc1ccccc1OC)O2`: 0.317%; for `C[C@@H]1CN([C@@H](C)CO)C(=O)c2cc(C#Cc3ccccc3)cnc2O[C@H]1CN(C)C(=O)c1ccccn1`: 5.71%.
